# Screens from PubChem BioAssay.
# Compounds with a hit are over-represented: about 6.8% of the library has one in this group of screens.
# PTAP TSG101 blk = blocks PTAP/TSG101 interaction to inhibit HIV-1 budding. AID 493005. Fluorescence polarization, FITC-PTAP peptide / Tsg101 binding. Potency, µM (highest dose often 115 µM), for inactives: top-dose activity change, negative = inhibition, actives largely listed as inhibitors. Q99816. 340,000 tested, under 10 active; active = well fitted inhibition curve with a large enough effect in the main read-out, with a control signal flat, not every such curve was filed as active; inconclusive = small, poorly fitted or top-dose-only effect, or effect the other way, or a change in a side signal; inactive = no such curve, though single readings can be large or run the other way; also: % of control where 0% means no effect
# Target sequence (Q99816 whole entry, looked up): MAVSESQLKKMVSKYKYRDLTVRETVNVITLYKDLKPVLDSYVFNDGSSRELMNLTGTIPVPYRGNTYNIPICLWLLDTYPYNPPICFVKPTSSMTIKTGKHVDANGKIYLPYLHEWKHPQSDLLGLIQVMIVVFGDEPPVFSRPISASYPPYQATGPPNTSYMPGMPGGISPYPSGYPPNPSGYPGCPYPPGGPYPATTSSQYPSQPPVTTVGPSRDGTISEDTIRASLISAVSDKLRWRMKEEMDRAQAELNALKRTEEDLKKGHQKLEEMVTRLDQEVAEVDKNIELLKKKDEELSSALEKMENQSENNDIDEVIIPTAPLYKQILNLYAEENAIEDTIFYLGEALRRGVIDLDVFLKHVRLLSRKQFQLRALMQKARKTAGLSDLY
#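 FP read-out: FITC-PTAP peptide, 50 nM final, binding Tsg101 binding domain, 10 uM final; 20 min, r.t.; 10 mM HEPES pH 7.5, 0.15 M NaCl, 0.01% Tween 20, 3 mM EDTA, 0.1 mM TCEP.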
# KB-V1 cytotox = kills drug-selected multidrug resistant KB-V1 cells. KB-V1 MDR cells viability, CellTiter-Glo, 72 h. Potency, µM (doses to about 46.1 µM), usual class: cytotoxic. 3.4% of 400,000 active. AID 1347076; also: % is scaled to controls: 0 for no effect and ±100 for the full control effect; nearly all actives have a fitted effect of over 60% in size
#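 qHTS viability screen in drug-selected KB-V1 MDR cells: 72 h compound treatment at 37 degrees C, ATP luminescence end point.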
# KB-3-1 cytotox = KB-3-1 parental cell cytotoxicity; 1.4% of 400,000 active; Potency, µM (doses to about 46.1 µM), usual class: cytotoxic; KB-3-1 viability, CellTiter-Glo ATP luminescence, 72 h; also: % is scaled to controls: 0 for no effect and ±100 for the full control effect; nearly all actives have a fitted effect of over 60% in size
#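 Here the drug-naive KB-3-1 line serves as comparator for MDR sub-line selectivity; cells received compound titrations, 72 h at 37 °C, then CellTiter-Glo readout.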
# MCF10A rerep = DNA re-replication induction in MCF 10a cells | MCF 10A DNA re-replication, Hoechst nuclear intensity, 48 h | Potency, µM (series often up to 46.1 µM), without a hit: at the highest dose activity, positive = re-replication, most hits filed as activators | 2.9% of 350,000 active | AID 624296; also: % of control where 0% means no effect; nearly all actives have a fitted effect of over 50% in size
# PINK1 expr mod = modulators of PINK1 expression | Potency, µM (titrated, usually from 76.6 µM), for inactives: at the highest dose activation (PINK1 increase), hits mostly activators | PINK1 immunofluorescence, high-content cytometry, 24 h | 0.2% of 410,000 active; active = well fitted activation curve with a large enough effect; inconclusive = small, poorly fitted or top-dose-only effect; cell line not stated here; also: % of control where 0% means no effect; nearly all actives have a fitted effect of over 65% in size
#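 Stable cell line, 250 cells/well, 12 h attachment; compounds pinned at 5 concentrations, 24 h; CCCP control. Fixed with nuclear dye, primary antibodies 12 h at 10 degrees C, secondary plus cell stain; laser-scanning cytometer read.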
# SW480 rereplic = DNA re-replication induction in SW480 cells; SW480 DNA re-replication, Hoechst DNA content imaging, 48 h; Potency, µM (highest dose often 46.1 µM), without a hit: top-dose re-replication activation, usual class: activators; 1.8% of 340,000 active; also: % of control where 0% means no effect; nearly all actives have a fitted effect of over 55% in size
#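 Compounds, transferred as 23 nL by pin tool, were incubated with cells for 48 hr; DNA content per nucleus was then quantified by Hoechst staining and fluorescence plate imaging.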
# An asterisk follows results filed as active; i = inactive; ? = inconclusive; . = not tested or not shown; [ ] = dose if it differs, or a comment. Unless noted, calls follow the shape of the dose curve; as a rule, active = well fitted curve in the direction sought with a large enough effect; inconclusive = small, poorly fitted or top-dose-only effect, or another doubt; inactive = no such curve, though single readings can be large; an effect the other way counts as inactive or inconclusive. Potency is read from the fitted curve at half-maximal effect.
SMILES,PTAP TSG101 blk,KB-V1 cytotox,KB-3-1 cytotox,MCF10A rerep,PINK1 expr mod,SW480 rereplic
O=C(/C=C/c1ccccc1[N+](=O)[O-])c1ccc(F)cc1,-1%,23µM*,?,?,1%,?
CN(CCOc1ccccc1)Cc1ccccc1,.,i,i,.,3%,.
CC(C)(C)NNC(=S)Nc1cccc(C(F)(F)F)c1,0%,i,i,27%,1%,9%
COc1ccc(-n2c(=O)c3c(c4cc(OC)ccc4n3C)n(Cc3cc(C)ccc3C)c2=O)cc1,.,?,i,.,0%,.
COc1ccc2c(c1)c(CC(=O)Nc1ccc(C(C)=O)cc1)c(C)n2C(=O)c1ccc(Cl)cc1,6%,?,i,3%,3%,-18%
CC1(C(=O)Nc2ccc3c(c2)OCCO3)CCN1C(=O)Cc1ccc(-c2ccccc2)cc1 (stereo unspecified),.,18µM*,?,.,0%,.
CC[N+](CC)(CC)c1ccc(/C=C/c2ccc3ccccc3n2)cc1,.,i,1.8µM*,.,?,.
O=C(N/N=C/c1c(Cl)cccc1Cl)c1n[nH]c2c1CCCC2,-3%,i,i,-3%,5%,-1%
CCN(Cc1ccccc1)S(=O)(=O)c1ccc2[nH]c3c(c2c1)CCCCC3,.,i,i,.,?,.
COc1ccc(CNc2oc(COc3ccccc3)nc2C#N)cc1,-2%,18µM*,i,3%,2%,17%
S=C(NC1CCCCC1)N(CCc1nc2ccccc2[nH]1)C1CCCC1,-6%,16µM*,?,15%,0%,3%
O=C(Cc1ccccc1F)Nc1ccc(S(=O)(=O)N2CCCCC2)cc1,1%,i,i,10%,1%,?
Cc1nc2ccc(S(=O)(=O)Nc3cc(-c4nc5cccnc5s4)ccc3C)cc2s1,-3%,?,?,0.82µM*,14%,23µM*
Cc1c(C(=O)O)sc(=S)n1-c1ccccc1,-3%,i,i,1%,-2%,1%[9.22 µM]
CCCN1C(=O)C(=O)c2cc(Cl)ccc21,-5%,i,i,21µM*,1%,16µM*
COc1c(Cl)cc(C(=O)N(Cc2ccc(C)o2)C2CCS(=O)(=O)C2)cc1Cl (stereo unspecified),.,i,i,.,0%,.
CCNC(=O)c1c(NC(C)=O)sc2c1CCCC2,-6%,i,i,-2%,1%,1%[9.22 µM]
O=C(CN1C(=O)C2C3C=CC(C4CC34)C2C1=O)Oc1ccccc1 (stereo unspecified),-12%,?,i,9%,4%,-1%
Cc1cccc(C)c1OCC(=O)Nc1nnc(C2CCCO2)s1 (stereo unspecified),-5%,18µM*,i,-1%,5%,?
COc1cc(C(=O)NC2CCN(C)CC2)ccc1Nc1ncc2c(n1)N(Cc1ccccc1)CCC(=O)N2C,0%,?,?,23µM*,12%,?
COc1cccc(NC(=O)N(Cc2c[nH]c3ccccc23)C2CCCCCC2)c1,.,i,i,.,1%,.
O=c1[nH]c2ccccc2nc1/C=C/c1ccccc1,2%,i,i,3.7µM*,13%,?
COc1ccc(Nc2nc(C)nc3c2oc2ccccc23)c(OC)c1,-1%,i,i,15µM*,3%,?
COc1cc(C2c3cc4c(cc3C(O)C3COCC23)OCO4)cc(OC)c1OC (stereo unspecified),-8%,?,5.2µM*,?,7%,13µM*
COc1ccc(-c2ccc3ncnc(N(C)Cc4csc(C)n4)c3c2)cc1OC,.,i,?,.,.,.
SMILES,PTAP TSG101 blk,KB-V1 cytotox,KB-3-1 cytotox,MCF10A rerep,PINK1 expr mod,SW480 rereplic
COc1ccc(Nc2cc(C)c3ccc(O)cc3n2)cc1,-7%,?,i,?,4%,?
COc1cc(SC)ccc1C(=O)Nc1ccccc1,-2%,?,i,1%,-6%[38.3 µM],?
O=C(NC(=S)Nc1ccccc1N1CCCCC1)c1ccc(-c2cccc([N+](=O)[O-])c2)o1,-1%,i,i,3%,0%,-30%
Cc1ccc(S(=O)(=O)c2cn(CC(=O)Nc3ccc4c(c3)OCO4)c3ccc(F)cc3c2=O)cc1,.,?,?,.,1%,.
Cc1cc(C)cc(C(=O)NC(=S)Nc2ccc3c(c2)OCCO3)c1,-3%,4.6µM*,i,5%,0%,-5%
Brc1ccc(C2=Nn3c(nnc3-c3n[nH]c4c3CCC4)SC2)cc1,-3%,1.2µM*,0.33µM*,?,-2%,?
CCCN(CCC)S(=O)(=O)c1ccc(NC(=O)c2cc(C(=O)OC)cc([N+](=O)[O-])c2)cc1,-7%,10µM*,i,19%,0%,5%
CC(=O)Nc1ccc(NC(=O)/C=C/c2ccc3c(c2)OCO3)cc1,1%,i,i,?,0%,0%
Cc1onc(-c2ccccc2Cl)c1C(=O)Nc1cccc2cccnc12,-2%,12µM*,i,8.2µM*,-2%,13%
COc1ccc(NS(=O)(=O)c2ccc(SC)cc2)c(OC)c1,-5%,18µM*,i,11%,3%[38.3 µM],0%
CCN(CC)C(=O)c1sc2c(c1C)c(=O)n(-c1ccc(C)c(C)c1)c(=O)n2CC(=O)Nc1ccc(F)cc1,.,?,i,.,3%,.
CCOC(=O)Cc1ccc(NC(=O)N2CCOc3ccc(C)cc32)cc1,.,i,i,.,0%,.
COc1cc(NC(=O)CN(C)S(=O)(=O)c2ccc3[nH]c4c(c3c2)CCCC4)cc(OC)c1OC,.,i,i,.,2%,.
CCc1nc(N2CCC(C)CC2)c2oc3ccccc3c2n1,-2%,9.2µM*,i,18µM*,?,?
O=C1CCCC2=C1C1(CCSCC1)N=C(Nc1nc3ccccc3o1)N2,.,i,i,.,.,.
N#Cc1c(NC(=O)CSc2ncn[nH]2)sc2c1CCCCC2,.,4.1µM*,i,-1%,2%[38.3 µM],?
CCOC(=O)c1ccc(N2C(=O)c3n[nH]c(C)c3C2c2ccc(O)cc2)cc1 (stereo unspecified),1%,i,i,-6%,0%[38.3 µM],4%
Cn1ccnc1C1CCCCN1C(=O)CN1Cc2ccccc2OC(c2ccccc2F)C1 (stereo unspecified),.,.,.,.,0%,.
Clc1cccc(N/N=C(\Cc2nc3ccccc3[nH]2)c2ccccc2)c1,-4%,21µM*,?,?,?,?
O=C(O)c1ccccc1-c1ccc(/C=C/c2cc(C(F)(F)F)[nH]c(=O)n2)o1,?,i,i,-4%,0%,-2%
